Laboratory results as given in PubChem BioAssay (EPA / NIEHS).
Active and inactive are the calls of the source. The calls were made as follows: active = hit-call score of the fitted dose curve at least 0.9, where 1 is the maximum; inactive = score below 0.9.

Read-out: Peroxisomal acyl-coenzyme A oxidase 1 (ACOX1) gene, ACOX1 (gene 51)
Experiment: LTEA_HepaRG_ACOX1: Life Technologies and Expression Analysis (LTEA) Assay for Peroxisomal acyl-coenzyme A oxidase 1 (ACOX1) gene using HepaRG (AID 2283467)
Conditions: mRNA level, 48 h; actives raise or lower the signal
Protocol: LTEA_HepaRG is a cell based, multiplexed-readout assay that uses HepaRG, a human liver cell line, with measurements taken at 48 hours after chemical dosing on a 96-well plate.LTEA_HepaRG_ACOX1 is one of 102 assay component(s) measured in the LTEA HepaRG cell culture assay. It is a marker of Steatosis.Data from the assay component LTEA_HepaRG_ACOX1 was analyzed into 1 endpoint. This assay endpoint, LTEA_HepaRG_ACOX1, was analyzed with bidirectional fitting relative to DMSO as the negative control and baseline of activity. Using a type of inducible reporter, measures of mRNA induction for gain or loss-of-signal activity can be used to understand regulation of transcription factor activity. To generalize the intended target to other relatable targets, this assay endpoint is annotated to the oxidase intended target family, where the subfamily is steatosis.
A total of 1060 chemcials from the ToxCast library were tested in eight-point concentration-response experiments. Cell culture and cytotoxicity assays were conducted at Thermo Fisher Scientific's Custom Services facility (Madison, WI). A single lot of human HepaRG cells (Thermo Fisher Scientific, Frederick, MD) was used for the cell culture experiments. 96-well format collagen type I coated plates of human HepaRG cells were prepared using established methods. Briefly, cryopreserved HepaRG cells were thawed, plated at a density of approximately 100,000 cells/well in HepaRG Thaw, Plate, and General Purpose media (HPRG770, Thermo Fisher Scientific), and incubated for 48 hours. 0.5% DMSO was selected as vehicle control to balance the requisite need of DMSO in HepaRG cultures to maintain differentiation (for example, baseline metabolism, proportions of hepatocytes vs. cholangiocytes), while enabling further hepatic receptor pathway activation (for example, PXR and CAR) in response to chemical exposure. 48 hours after plating, the culture medium was replaced with HepaRG Serum-Free Incudtion Media. Cells were exposed to each test chemical in duplicate and maintained in CO2 incubators for another 48 hours. Chemical plates were thawed to room temperature and 200x concentrations of treatment groups were prepared. 8-point conentration-reponse curves were made with the highest exposure at 100 uM, followed by half-log dilutions, all in 0.5% DMSO. Each test plate contained variouse controls, induction positive controls (1mM phenobarbital), cytotoxicity positive controls ([…] aflatoxin B1), vehicle controls (0.5% DMSO), and total lysis controls (0.5% DMSO). Cell morphology images were taken using an Essen IncuCyte FLR automated microscope, with six 96-well plates imaged in about 24 minutes. Images were captured and exported and JPEG files. Spent culture media was transfered to black-well plates for the LDH assay, and remaining media was sorted at -80 C for later use. Cells were treated with RLT buffer and frozen until shipped for gene expression analysis. Total RNA was isolated from the cell suspension in 75 uL of Buffer RLT (Qiagen, Germantown, MD 20874) by Quintiles/Expression Analysis (Durham, NC) using a custom isolation procedure. Total RNA from each plate well was transferred to a preamplification plate. Fluidigm's 96.96 Dynamic ArrayTM (Fluidigm, Amsterdam, the Netherlands) technology was used for gene expression analyses by quantitative reverse transcription polymerase chain reaction (qRT-PCR, performed by Quintiles/Expression Analysis, Durham, NC)89. Standard TaqManTM Assays (Applied Biosystems/ThermoFisher Scientific, Foster City, CA) were used to assess the expression of 93 genes selected based on their selectivity and sensitivity to important hepatic receptors known to be modulated by environmental chemicals; importance in human hepatocyte functionality; and hepatotoxicity. […]

Structure (SMILES)	outcome
CCOC(=O)c1ccccc1C(=O)OCC	inactive
O=[N+]([O-])c1ccccc1	inactive
OCC1CO1 (stereo not given)	inactive
CN(C)C(=O)Cl	inactive
O=P1(N(CCCl)CCCl)NCCCO1 (stereo not given)	inactive
CCNc1nc(Cl)nc(NC(C)(C)C)n1	inactive
CCOc1ccc(C(C)(C)COCc2cccc(Oc3ccccc3)c2)cc1	inactive
c1nc[nH]n1	inactive
COCCOCCO	inactive
O=C(O)C(Cl)Cl	inactive
CCC(C)(C)c1ccc(O)cc1	inactive
ClC(Cl)c1ccccc1	inactive
CC(C)(C)c1ccc(O)cc1	inactive
Cc1ccc(O)cc1C	inactive
CC(Cl)(Cl)C(=O)O	inactive
CCN(CC)c1ccccc1	inactive
c1ccc2c(c1)Nc1ccccc1S2	inactive
Cc1cccc(N)c1	inactive
CCCCN(CCCC)N=O	inactive
Cc1ccc([N+](=O)[O-])cc1C	inactive

Structure (SMILES)	outcome
CCCCc1ccccc1	inactive
Nc1cc2c3c(c1)C(c1ccccc1)=N[C@@H](NC(=O)c1cccnc1)C(=O)N3CC2	inactive
O=P(Oc1ccccc1)(Oc1ccccc1)Oc1ccccc1	inactive
Nc1ccc(Cl)cc1	inactive
CCOS(=O)(=O)OCC	inactive
CSC(C)(C)C=NO	inactive
ClC(Cl)(Cl)c1ccccc1	inactive
ClC1=C(Cl)C2(Cl)C3C(Cl)C(Cl)CC3C1(Cl)C2(Cl)Cl (stereo not given)	inactive
CC(C)(C)OOC(C)(C)C	inactive
CCOP(=S)(Oc1ccc([N+](=O)[O-])cc1)c1ccccc1 (stereo not given)	inactive
CC(Cc1ccc(OCC(=O)O)cc1)NCC(O)c1csc(C(F)(F)F)n1 (stereo not given)	inactive
CCCCCCCc1ccc(O)cc1	inactive
CCCN(CCC)c1c([N+](=O)[O-])cc(C(C)C)cc1[N+](=O)[O-]	inactive
Cc1ccc(N)cc1N	inactive
c1cc2c3c(cccc3c1)CC2	inactive
O=C(O)C1C(C(=O)O)C2(Cl)C(Cl)=C(Cl)C1(Cl)C2(Cl)Cl (stereo not given)	inactive
CCC1(c2ccccc2)C(=O)N=C(O)NC1=O (stereo not given)	inactive
[N-]=[N+]=[N-]	inactive
CCOP(=S)(OCC)SCSCC	inactive
c1ccc(OP(Oc2ccccc2)Oc2ccccc2)cc1	inactive
